From PubChem
KB-3-1 cytotox – qHTS assay for MDR1-selective chemotherapeutics: Primary screen using the parental adenocarcinoma cell KB-3-1. KB-3-1 viability, CellTiter-Glo ATP luminescence, 72 h. Potency, µM (highest dose often 46.1 µM), actives largely listed as cytotoxic. actives 1.4% (n = 400,000); also: nearly all actives have a fitted effect of over 60% in size
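Parental KB-3-1 adenocarcinoma cells in phenol-red-free DMEM with 10% FBS were pin-treated with compounds at several concentrations, incubated 72 h at 37 °C, and viability read by CellTiter-Glo luminescence; concentration-effect curves were fitted after normalization.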
TDP1 cell noCPT – qHTS for Inhibitors of human tyrosyl-DNA phosphodiesterase 1 (TDP1): qHTS in cells in absence of CPT; DT40 Tdp1-/- hTDP1 cells, no CPT, ATP luminescence, 48 h; actives 15% (n = 420,000); Potency, µM (top dose mostly 46.2 µM), without a hit: at the top dose activity change, negative = growth inhibition, hits mostly inhibitors; also: nearly all actives have a fitted effect of over 55% in size
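Growth of hTDP1-complemented DT40 Tdp1-knockout cells is measured by ATP luminescence after at least 48 hr compound exposure at 37 °C, with DMSO substituting for the 20 nM CPT used in the parallel screen.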
HT1080-NT tox – qHTS for induction of synthetic lethality in tumor cells producing 2HG: qHTS for the HT-1080-NT fibrosarcoma cell line. HT-1080-NT fibrosarcoma viability, CellTiter-Glo ATP luminescence, 48 h. AID 686970, 2013. actives 1.6% (n = 360,000). Potency, µM (top dose mostly 46.1 µM), for the others: top-dose activity, negative = less viability, most hits filed as cytotoxic;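 also: NT is the 2HG producing partner of a matched IDH1 knockdown line; 0% = DMSO-treated cells and -100% = media-only wells without cells; nearly all actives have a fitted effect of over 55% in size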
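HT-1080-NT fibrosarcoma cells (2HG-overproducing), 750 cells/well in RPMI with 5% FBS, dosed after 2 h and incubated 48 h at 37C. CellTiter-Glo luminescence normalized to DMSO and no-cell wells; concentration-response curves fitted and classed.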
KB-V1 MDR tox – qHTS assay for MDR1-selective chemotherapeutics: Primary screen using the drug-selected MDR subline cells KB-V1; KB-V1 MDR cells viability, CellTiter-Glo, 72 h; Potency, µM (titrated, usually from 46.1 µM), hits mostly cytotoxic; actives 3.4% (n = 400,000); AID 1347076, 2019; also: nearly all actives have a fitted effect of over 60% in size
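Drug-selected KB-V1 cells, grown in DMEM lacking phenol red with 10% FBS, receive compound titrations; after three days at 37 degrees C, surviving cell ATP is quantified by CellTiter-Glo luminescence and responses normalized and curve-fitted.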
HT1080 IDH1KD tx – qHTS for induction of synthetic lethality in tumor cells producing 2HG: qHTS for the HT-1080-IDH1KD cell line; HT-1080 IDH1 knockdown viability, ATP luminescence, 48 h; Potency, µM (doses to about 46.1 µM), without a hit: at the highest dose activity, negative = toxicity, actives largely listed as cytotoxic; actives 2% (n = 360,000);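 also: 0% = DMSO wells and -100% = cell-free medium wells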
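IDH1KD HT-1080 cells, 750/well, RPMI + 5% FBS; compound pinned after 2 h settling; 48 h, 37 °C; CellTiter-Glo luminescence; % activity normalised to DMSO and no-cell wells; curves fitted, classed by r2 and efficacy.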
DT40 TDP1 CPT – qHTS for Inhibitors of human tyrosyl-DNA phosphodiesterase 1 (TDP1): qHTS in cells in presence of CPT. Potency, µM (doses to about 46.2 µM), for the others: at the highest dose activity change, negative = growth inhibition, most hits filed as inhibitors. actives 12% (n = 420,000). chicken DT40 Tdp1-/-;hTDP1 cells + 20 nM CPT, ATP luminescence, 48 h; also: nearly all actives have a fitted effect of over 55% in size
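Chicken DT40 Tdp1-/- cells stably complemented with human TDP1 were seeded at 400 cells/well in medium containing 20 nM camptothecin, exposed to pin-transferred compounds, and grown at 37 °C for at least 48 hr. Viability was read as ATP luminescence.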
Starred values were filed as active, the others as inactive; i = inactive; ? = inconclusive; . = no result given; ! = not confirmed by another sample; [ ] = another dose, or the depositor's remark. Sampled rows, rich in hits. Any-hit rate of the full collection: about 19%. Calls follow the shape of the dose curve; as a rule, active = well fitted curve in the direction sought with a large enough effect; inconclusive = small, poorly fitted or top-dose-only effect, or another doubt; inactive = no such curve, though single readings can be large; an effect the other way counts as inactive or inconclusive. Unless noted, % is scaled to controls: 0 for no effect and ±100 for the full control effect; potency is read from the fitted curve at half-maximal effect.

SMILES	KB-3-1 cytotox	TDP1 cell noCPT	HT1080-NT tox	KB-V1 MDR tox	HT1080 IDH1KD tx	DT40 TDP1 CPT
COc1ccccc1C(=O)Nc1ccc(S(=O)(=O)N2CCc3ccccc32)cc1	i	21µM*	2%	?	1%	?
Oc1cc2c(c(Cl)c1O)CCNCC2c1ccccc1 (stereo unspecified)	?	8.2µM*!	?	?	?	8.2µM*
Cc1ccc(-c2cc(C(F)(F)F)n3ncc(C(=O)N4CCCc5ccccc54)c3n2)cc1	i	-10%	-9%	i	-4%	-28%
CC(C)(C)S(=O)(=O)N1Cc2ccc(CO)cc2[C@H]1CCO	i	0%	1%	i	8%	0%
CC1(C(=O)N2CC3(CC(c4cccc(NC(=O)CC(c5ccccc5)c5ccccc5)c4)=NO3)C[C@@H]2C(N)=O)CC1 (stereo partly specified)	i	-29%	9%	?	-1%	-28%
O=S1c2ccccc2Sc2ccccc21	i	-7%	-2%	i	1%	-10%
CN(CC(=O)Nc1cccc(F)c1)C(=O)c1ccc2c(c1)CC(c1ccccc1)OC2=O (stereo unspecified)	18µM*	5.2µM*	?	?	16µM*	8.2µM*
Cc1ccc(NC(=O)CSc2nc3ccccc3n2CC(=O)N(C)C2CCCCC2)cc1C	i	18µM*	.	i	.	?
c1nc(C2CCCCC2)cc2cc3c(cc12)OCO3	i	21µM*	15%	i	17%	?
Cc1cc(C(=O)COC(=O)c2ccc[nH]c2=O)c(C)n1-c1ccccc1	i	-26%	0%	18µM*	-1%	-22%
O=S(=O)(c1ccccc1)N1CCN=C1SCc1cccc(Cl)c1	?	21µM*	-10%	?	-17%	?
CC(=O)c1ccc(S(=O)(=O)N2CCn3cccc3C2c2ccccc2F)cc1 (stereo unspecified)	i	-44%	.	i	.	?
O=C1CCN(Cc2ccc([N+](=O)[O-])cc2)CCN1[C@H](CO)c1ccccc1	i	-9%	12%	?	10%	?
CCOC(=O)N1CCN(C(=O)/C(=C/c2ccccc2OC)NC(=O)c2ccccc2)CC1	i	-11%	0%	7.3µM*	9%	-17%
O=C(Nc1nc(-c2cc(F)ccc2F)cs1)C1=COCCO1	i	?	-2%	?	-10%	18µM*
CCOC(=O)c1c(NC(=O)CSC2=NN3CCCC(=O)N=C3S2)sc2c1CCCCC2	?	?	-12%	i	-1%	21µM*
CC#Cc1cc2c(cc1O)CCC1C2CCC2(C)C(O)CCC12 (stereo unspecified)	2.6µM*	2.3µM*	8.2µM*	?	?	2.9µM*
CC(=O)Nc1ccc(Nc2ccccc2)cc1	i	1%	8%	i	17%	?
Cc1ccccc1-c1cc(C(=O)Nc2sc(C)c(C)c2C(N)=O)c2ccccc2n1	i	18µM*	?	16µM*	?	16µM*
O=C(Nc1ccc(F)cc1)c1cccnc1	i	?	-3%	?	19%	9.2µM*
CC1CCN(S(=O)(=O)c2cccc(C(=O)N(Cc3ccccc3)c3ccccn3)c2)CC1	i	?	9%	?	-7%	?
Cc1cccc(NC(c2ccccc2C)c2ccc3ccc(C)nc3c2O)n1 (stereo unspecified)	i	15µM*	.	i	.	?
COc1ccc(S(=O)(=O)N2CCCCCC2)cc1C(=O)OCC(=O)NC1CCS(=O)(=O)C1 (stereo unspecified)	i	18%	5%	i	4%	-4%
COc1ccc(S(=O)(=O)NCc2ccccn2)cc1Cl	i	-9%	7%	i	7%	-9%
O=C(COC(=O)CCC(=O)c1ccc(F)cc1)NCCc1ccccc1	?	-9%	10%	?	5%	-22%
SMILES	KB-3-1 cytotox	TDP1 cell noCPT	HT1080-NT tox	KB-V1 MDR tox	HT1080 IDH1KD tx	DT40 TDP1 CPT
O=C(Nc1ccc(N2CCCC2)c(Cl)c1)c1ccc([N+](=O)[O-])cc1	i	0%	-5%	i	-2%	-11%
Cc1nn(-c2ccccc2)c(OC(=O)C(C)C)c1Sc1ccccc1	.	?	.	.	.	-17%
Cc1ccc(NC(=O)CSCC(=O)N(C)Cc2c(F)cccc2Cl)cc1	i	26µM*	-3%	?	-15%	18µM*
CCOC(=O)C1C(C(=O)OCC)C1(c1ccccc1)c1ccccc1 (stereo unspecified)	i	?	10%	10µM*	3%	?
COc1cc(OC)c(C(=O)Nc2cc(S(=O)(=O)N3CCOCC3)ccc2N2CCOCC2)cc1OC	i	?	0%	i	-1%	?
CCOc1ccc(S(=O)(=O)NCCC(=O)N2CC=C(c3ccccc3)CC2)cc1	13µM*	12µM*	-1%[9.24 µM]	?	-4%	?
CN(C)c1cc[n+](/C(C(=S)Nc2ccc(SC(F)F)cc2)=C(/[O-])c2ccccc2)cc1	?	10µM*	-3%	i	-6%	13µM*
Cc1ccc(CN2CCc3nnc(C(NC(=O)c4ccoc4)C(C)C)n3CC2)cc1C (stereo unspecified)	.	-9%	.	.	.	7%
CCN(CC)CCOCCOc1cc(C)c(Cl)c(C)c1	i	18µM*	?	?	-7%	23µM*
CCCCNS(=O)(=O)c1ccc2nc(SCC(=O)Nc3ccccc3Cl)[nH]c2c1	i	?	?	i	?	?
